{"source": "the supplement of paper PMC8728848", "binders": {"B1": {"name": "Epa3to2 (Candida glabrata) (protein)", "chain": "MGSSHHHHHHSSGLVPRGSHMKRELSSQNPFGYPIGCSPQDVAIIPGLTMELYSYPIVSGTPPNCYDASYVDPEYPRTGYLKRKMVGKSTGVTGNLNYKYSVEKACMVKYGNLPAGYNYNEPLTVSNFTMILYGYFKAQTTGLHTFFVNADDLLYINFGAGNAFDCCKREDSKTKLGEYVAYDIWHVDSSKNKVSLFLEKDLYYPIRMFFNNRDNNSSLDLSFSVNGATDQISDFSGYLYSVPDQPDTCPAHIGYDTTCR"}}, "test_in_all_cases": "glycan array binding signal (z-score within array); higher = stronger binding", "conditions_in_all_cases": "glycan notation: IUPAC condensed, linker removed", "key": {"[1]": {"target": "Fuc(a1-2)Gal(b1-3)GalNAc(b1-3)Gal", "how_it_was_run": "(§1)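 The Consortium for Functional Glycomics database supplied 3228 glycan arrays, of which those lacking an available protein sequence were dropped. The binding signal, a within-array Z-score, was averaged across arrays of the same protein sequence and across linkers. Negative scores can be read as non-binding.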"}, "[2]": {"target": "Fuc(a1-2)Gal(b1-3)GlcNAc(b1-3)[Gal(b1-4)GlcNAc(b1-6)]Gal(b1-4)Glc", "how_it_was_run": "as §1"}, "[3]": {"target": "Fuc(a1-2)Gal(b1-4)GlcNAc6S", "how_it_was_run": "as §1"}, "[4]": {"target": "Fuc(a1-2)Gal(b1-4)[Fuc(a1-3)]GlcNAc(b1-2)Man(a1-3)[Fuc(a1-2)Gal(b1-4)[Fuc(a1-3)]GlcNAc(b1-2)Man(a1-6)]Man(b1-4)GlcNAc(b1-4)[Fuc(a1-6)]GlcNAc", "how_it_was_run": "as §1"}, "[5]": {"target": "Fuc(a1-2)Gal6S(b1-3)GlcNAc6S", "how_it_was_run": "as §1"}, "[6]": {"target": "Fuc(a1-2)[Gal(a1-3)]Gal(b1-3)GlcNAc", "how_it_was_run": "as §1"}, "[7]": {"target": "Fuc(a1-2)[Gal(a1-3)]Gal(b1-4)GlcNAc", "how_it_was_run": "as §1"}, "[8]": {"target": "Fuc(a1-2)[Gal(a1-3)]Gal(b1-4)GlcNAc(b1-6)GalNAc", "how_it_was_run": "as §1"}, "[9]": {"target": "Fuc(a1-3)[Gal(b1-4)]Glc6S", "how_it_was_run": "as §1"}, "[10]": {"target": "Fuc(a1-3)[Gal(b1-4)]GlcNAc(b1-6)GalNAc", "how_it_was_run": "as §1"}, "[11]": {"target": "Fuc(a1-3)[Gal3S(b1-4)]Glc", "how_it_was_run": "as §1"}, "[12]": {"target": "Gal(a1-3)Gal(b1-4)GlcNAc(b1-2)Man", "how_it_was_run": "as §1"}, "[13]": {"target": "Gal(b1-3)GlcNAc", "how_it_was_run": "as §1"}, "[14]": {"target": "Gal(b1-3)GlcNAc(a1-3)Gal(b1-4)GlcNAc", "how_it_was_run": "as §1"}, "[15]": {"target": "Gal(b1-3)GlcNAc(b1-2)[Gal(b1-3)GlcNAc(b1-6)]Man(a1-6)[Gal(b1-3)GlcNAc(b1-2)Man(a1-3)]Man(b1-4)GlcNAc(b1-4)GlcNAc", "how_it_was_run": "as §1"}, "[16]": {"target": "Gal(b1-3)GlcNAc(b1-3)Gal(b1-4)GlcNAc(b1-2)[Gal(b1-3)GlcNAc(b1-3)Gal(b1-4)GlcNAc(b1-6)]Man(a1-6)[Gal(b1-3)GlcNAc(b1-3)Gal(b1-4)GlcNAc(b1-2)Man(a1-3)]Man(b1-4)GlcNAc(b1-4)[Fuc(a1-6)]GlcNAc", "how_it_was_run": "as §1"}, "[17]": {"target": "Gal(b1-3)[Fuc(a1-4)]GlcNAc(b1-2)Man", "how_it_was_run": "as §1"}, "[18]": {"target": "Gal(b1-3)[Fuc(a1-4)]GlcNAc(b1-3)Gal(b1-3)[Fuc(a1-4)]GlcNAc", "how_it_was_run": "as §1"}, "[19]": {"target": "Gal(b1-4)GlcNAc(b1-2)Man(a1-3)[Man(a1-6)]Man(b1-4)GlcNAc(b1-4)GlcNAc", "how_it_was_run": "as §1"}, "[20]": {"target": "Gal3S(b1-4)[Fuc(a1-3)]Glc6S", "how_it_was_run": "as §1"}, "[21]": {"target": "Gal3S4S(b1-4)GlcNAc", "how_it_was_run": "as §1"}, "[22]": {"target": "Gal3S6S(b1-4)GlcNAc", "how_it_was_run": "as §1"}, "[23]": {"target": "Gal6S(b1-3)GlcNAc", "how_it_was_run": "as §1"}, "[24]": {"target": "Gal6S(b1-3)GlcNAc6S", "how_it_was_run": "as §1"}, "[25]": {"target": "Gal6S(b1-4)GlcNAc6S", "how_it_was_run": "as §1"}, "[26]": {"target": "GalNAc(a1-3)Gal", "how_it_was_run": "as §1"}, "[27]": {"target": "GalNAc(b1-3)Gal(a1-6)Gal(b1-4)Glc", "how_it_was_run": "as §1"}, "[28]": {"target": "GlcNAc(a1-3)Gal(b1-4)GlcNAc", "how_it_was_run": "as §1"}, "[29]": {"target": "GlcNAc(a1-4)Gal(b1-3)GlcNAc", "how_it_was_run": "as §1"}, "[30]": {"target": "GlcNAc(a1-4)Gal(b1-4)GlcNAc(b1-3)Gal(b1-4)[Fuc(a1-3)]GlcNAc(b1-3)Gal(b1-4)[Fuc(a1-3)]GlcNAc", "how_it_was_run": "as §1"}}, "note": "Shown is part of a subset that was picked to be rich in the strongest signals.", "data": [{"binder": "B1", "values": [{"measurement": "glycan array binding signal (z-score)", "setting": "[1]", "value": 3.03}, {"measurement": "glycan array binding signal (z-score)", "setting": "[2]", "value": 1.2}, {"measurement": "glycan array binding signal (z-score)", "setting": "[3]", "value": -0.709}, {"measurement": "glycan array binding signal (z-score)", "setting": "[4]", "value": 2.47}, {"measurement": "glycan array binding signal (z-score)", "setting": "[5]", "value": 2.11}, {"measurement": "glycan array binding signal (z-score)", "setting": "[6]", "value": -0.392}, {"measurement": "glycan array binding signal (z-score)", "setting": "[7]", "value": -0.27}, {"measurement": "glycan array binding signal (z-score)", "setting": "[8]", "value": -0.714}, {"measurement": "glycan array binding signal (z-score)", "setting": "[9]", "value": 0.316}, {"measurement": "glycan array binding signal (z-score)", "setting": "[10]", "value": -1.35}, {"measurement": "glycan array binding signal (z-score)", "setting": "[11]", "value": 0.878}, {"measurement": "glycan array binding signal (z-score)", "setting": "[12]", "value": -0.911}, {"measurement": "glycan array binding signal (z-score)", "setting": "[13]", "value": -0.751}, {"measurement": "glycan array binding signal (z-score)", "setting": "[14]", "value": -0.807}, {"measurement": "glycan array binding signal (z-score)", "setting": "[15]", "value": 0.52}, {"measurement": "glycan array binding signal (z-score)", "setting": "[16]", "value": 0.293}, {"measurement": "glycan array binding signal (z-score)", "setting": "[17]", "value": 0.761}, {"measurement": "glycan array binding signal (z-score)", "setting": "[18]", "value": -1.46}, {"measurement": "glycan array binding signal (z-score)", "setting": "[19]", "value": 0.07}, {"measurement": "glycan array binding signal (z-score)", "setting": "[20]", "value": 0.958}, {"measurement": "glycan array binding signal (z-score)", "setting": "[21]", "value": -0.354}, {"measurement": "glycan array binding signal (z-score)", "setting": "[22]", "value": 2.42}, {"measurement": "glycan array binding signal (z-score)", "setting": "[23]", "value": 0.814}, {"measurement": "glycan array binding signal (z-score)", "setting": "[24]", "value": 3.65}, {"measurement": "glycan array binding signal (z-score)", "setting": "[25]", "value": 2.45}, {"measurement": "glycan array binding signal (z-score)", "setting": "[26]", "value": 1.49}, {"measurement": "glycan array binding signal (z-score)", "setting": "[27]", "value": 1.12}, {"measurement": "glycan array binding signal (z-score)", "setting": "[28]", "value": -1.07}, {"measurement": "glycan array binding signal (z-score)", "setting": "[29]", "value": -1.92}, {"measurement": "glycan array binding signal (z-score)", "setting": "[30]", "value": 2.65}]}]}
